Compound activity deposited in PubChem BioAssay by National Center for Advancing Translational Sciences (NCATS).
HT1080-NT tox = qHTS for induction of synthetic lethality in tumor cells producing 2HG: qHTS for the HT-1080-NT fibrosarcoma cell line | HT-1080-NT fibrosarcoma viability, CellTiter-Glo ATP luminescence, 48 h | Potency, µM (highest dose often 46.1 µM), for the others: at the top dose activity, negative = less viability, actives largely listed as cytotoxic | 360,000 compounds, 1.6% hits;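 note: NT is the 2HG producing partner of a matched IDH1 knockdown line; potency is the fitted concentration of half-maximal effect; 0% = DMSO-treated cells and -100% = media-only wells without cells; nearly all actives have a fitted effect of over 55% in size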
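750 cells/well, RPMI + 5% FBS; 2 h settle, compound pin-transfer, 48 h at 37 degrees C. CellTiter-Glo 10 min RT, luminescence. Normalized to DMSO and media-only wells.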
KB-3-1 cytotox = qHTS assay for MDR1-selective chemotherapeutics: Primary screen using the parental adenocarcinoma cell KB-3-1. KB-3-1 viability, CellTiter-Glo ATP luminescence, 72 h. Potency, µM (doses to about 46.1 µM), usual class: cytotoxic. 400,000 compounds, 1.4% hits; note: potency is the fitted concentration of half-maximal effect; nearly all actives have a fitted effect of over 60% in size
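KB-3-1 parental drug-naive adenocarcinoma cells in DMEM/10% FBS, incubated 72 h at 37 C with pin-transferred compounds across a concentration series. Viability by CellTiter-Glo luminescence; concentration-response curves fitted after normalization.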
HT1080 IDH1KD tx = qHTS for induction of synthetic lethality in tumor cells producing 2HG: qHTS for the HT-1080-IDH1KD cell line. HT-1080 IDH1 knockdown viability, ATP luminescence, 48 h. Potency, µM (series often up to 46.1 µM), for inactives: top-dose activity, negative = toxicity, actives largely listed as cytotoxic. 360,000 compounds, 2% hits. AID 686971, 2013;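 note: potency is the fitted concentration of half-maximal effect; 0% = DMSO wells and -100% = cell-free medium wells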
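IDH1KD HT-1080 cells, 750/well, RPMI + 5% FBS; compound pinned after 2 h settling; 48 h, 37 °C; CellTiter-Glo luminescence; % activity normalised to DMSO and no-cell wells; curves fitted, classed by r2 and efficacy.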
KB-V1 MDR tox = qHTS assay for MDR1-selective chemotherapeutics: Primary screen using the drug-selected MDR subline cells KB-V1; KB-V1 MDR cells viability, CellTiter-Glo, 72 h; Potency, µM (doses to about 46.1 µM), most hits filed as cytotoxic; 400,000 compounds, 3.4% hits; note: potency is the fitted concentration of half-maximal effect; nearly all actives have a fitted effect of over 60% in size
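Drug-selected KB-V1 cells, grown in DMEM lacking phenol red with 10% FBS, receive compound titrations; after three days at 37 degrees C, surviving cell ATP is quantified by CellTiter-Glo luminescence and responses normalized and curve-fitted.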
IL-1B inflam inh = qHTS for Inhibitors of Inflammasome Signaling: IL-1-beta AlphaLISA Primary Screen; THP-1 LPS/ATP IL-1B secretion, AlphaLISA, 16 h; stronger effect = lower value; activity change, % at 57.5 µM; 360,000 compounds, 4.7% hits; AID 743279, 2014; in the data active = activity change below about -50%; inconclusive = mostly about -30% to -49%
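THP-1 cells pretreated 1 hr with compounds (up to 57.5 uM final), then stimulated with LPS (250 ng/mL final) plus ATP (1.25 mM final); secreted IL-1B measured by AlphaLISA after 16 hr, decreased signal indicating inhibition.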
Numbers without * were called inactive; i = inactive; ? = inconclusive; nt = not tested or not shown. The list is not random: actives were taken first. Their share in the collection is about 8.8%. Unless noted, calls come from the whole dose curve; as a rule, active = well fitted curve in the direction sought with a large enough effect; inconclusive = small, poorly fitted or top-dose-only effect, or another doubt; inactive = no such curve, though single readings can be large; an effect the other way counts as inactive or inconclusive. Unless noted, % is set by controls: 0 for no effect and ±100 for the full control effect.

SMILES | HT1080-NT tox | KB-3-1 cytotox | HT1080 IDH1KD tx | KB-V1 MDR tox | IL-1B inflam inh
Oc1cccc(/C=N\Nc2nncc(-c3ccccc3)n2)c1 | -17% | i | -4% | i | -62*
FC(F)Oc1ccc(NC(=S)NCc2ccccc2)cc1Cl | ? | ? | ? | ? | -89*
Cc1ccccc1Nc1nc(NCc2ccco2)c2ccccc2n1 | ? | ? | 15µM* | 12µM* | -102*
Cc1noc(C)c1COc1ccccc1C(=O)NNC(=O)c1ccccc1F | 2% | i | 15% | ? | -10
CCc1ccc(C(=O)c2cnc3ccc(F)cc3c2S(=O)(=O)c2ccccc2)cc1 | nt | i | nt | i | nt
CN1CCN(S(=O)(=O)c2cccc(C(=O)Nc3nc(-c4ccccc4)cs3)c2)CC1 | -5% | ? | 0% | 3.3µM* | 36
COc1cccc(C(C(=O)NCC2CCCO2)N(C(=O)Cn2nnc3ccccc32)c2ccc(NC(C)=O)cc2)c1 (stereo not drawn) | 6% | ? | 7% | i | -63*
CCOC(=O)CN(C(=O)CSc1nnc2c(n1)[nH]c1ccc(OC)cc12)c1ccc(F)cc1 | -19% | i | -7% | i | -59*
N#Cc1c(NC(=O)c2cccnc2)sc2c1CCC2 | 16µM* | 9.2µM* | 9.2µM* | 5.8µM* | 10
c1ccc(Cn2c(Sc3nnnn3-c3ccccc3)nnc2-c2ccccc2)cc1 | -17% | i | -9% | ? | -59*
COc1cc(CN(C)C)cc(C=O)c1O | -6% | i | -2% | i | -15
COc1ccccc1CNc1nc(Nc2ccccc2OC)c2sccc2n1 | 17% | i | 5% | i | 7
COCCNC(=O)C1(C)CCCN(CC(=O)c2ccc(OC)cc2)C1 (stereo not drawn) | 13% | i | 13% | i | 2
CCc1ccc(NC(=O)CN2CCN(c3ccc(OC)cc3)CC2)cc1 | 6% | i | 10% | i | -28
COc1ccc(NC(=O)CN2CCN(C3c4ccccc4-c4ccccc43)CC2)c(OC)c1 | -12% | ? | -21% | i | 9
Cc1cc(C)cc(NC(=S)N2CCC(c3nc4ccccc4s3)CC2)c1 | ? | i | ? | i | -1
COc1cccc(CNC(=O)CCCc2nnc3n(C)c(=O)c4sccc4n23)c1 | 1% | i | -1% | i | -8
CC[C@]12c3[nH]c4ccc(OC)cc4c3CCN1C(=O)C(CC(=O)NC(C)(C)C)C[C@@H]2C(=O)N1CCN(C(=O)c2ccco2)CC1 (stereo partly drawn) | 2% | i | 3% | i | 0
COCCc1ncc(CN2CCCC(C(=O)Nc3cccc(-c4cccc(C)c4)c3)C2)cn1 (stereo not drawn) | ? | i | ? | i | ?
CCN1CCn2c3c(c4cc(C)ccc42)CCCC31 (stereo not drawn) | 2% | i | -3% | i | -6
O=C(NCc1cccs1)C1CCN(c2ccc(S(=O)(=O)N3CCOCC3)cc2Cl)CC1 | ? | 2.3µM* | ? | 3.7µM* | -13
CS(=O)(=O)c1ccccc1C(=O)Nc1cc(Cl)ccc1-n1cncn1 | -2% | i | 3% | i | -1
Cc1ccc(C(=O)NCCN2C3=NC[C@H](Cc4ccc(O)cc4)N3C[C@H]2Cc2ccc(O)cc2)cc1Br | 2% | i | 2% | i | 3
O=C(c1ccccc1)c1ccc(-n2ccnc2)c([N+](=O)[O-])c1 | 7% | i | 2% | 18µM* | 20
C[C@]12c3[nH]c4ccc(Cl)cc4c3CCN1C(=O)[C@@H](CC(=O)NCc1ccco1)C[C@@H]2C(=O)N1CCCCC1 | -11% | i | ? | i | -55*
SMILES | HT1080-NT tox | KB-3-1 cytotox | HT1080 IDH1KD tx | KB-V1 MDR tox | IL-1B inflam inh
Cc1ccc(S(=O)(=O)c2nnn3c2nc(N2CCN(c4cccc(C)c4C)CC2)c2ccccc23)cc1C | nt | i | nt | i | nt
CSc1ncccc1C(=O)OCC(=O)c1ccc(S(=O)(=O)N2CCCCC2)cc1 | -3% | i | -5% | 23µM* | -14
COc1ccc(/C=C/C(=O)N(C)CC(=O)Nc2cccc(F)c2)cc1S(=O)(=O)N1CCCCC1 | -28% | 21µM* | ? | i | 4
COc1ccc(OCCN2CCC(C(=O)NC(c3ccc(F)cc3)c3ncccc3C)CC2)cc1 (stereo not drawn) | ? | i | ? | i | -1
C/C=C/c1ccc(OCC(=O)OCc2csc(Nc3ccc(C)cc3)n2)c(OC)c1 | 1% | i | -2% | i | -7
Cc1ccc(-c2cn(-c3ccc(OC(F)F)cc3)c3[n+]2CCCCC3)cc1 | ? | i | -26% | i | -81*
CN(CC1CCCN(CCc2cccc(C(F)(F)F)c2)C1)C(=O)c1ccco1 (stereo not drawn) | -2% | i | -2% | i | 11
CCc1ccc(OCc2ccccc2C(=O)Nc2ccc3nc(C)cc(N)c3c2)cc1 | nt | 16µM* | nt | ? | nt
CCN(CC(=O)Nc1ccc(NC(C)=O)cc1)C(=O)CCCN1C(=O)c2ccccc2C1=O | 3% | i | 6% | i | 13
Cc1ccc(S(=O)(=O)NCCC(=O)N2CCC(Cc3ccccc3)CC2)cc1 | 0% | i | -9% | ? | 0
Cc1cccc(C)c1NC(=O)C(c1ccc(C#N)cc1)n1c(=O)c(-c2ccco2)nc2ccccc21 (stereo not drawn) | -4% | i | -17% | i | ?
COc1ccc(NC(=O)C#Cc2ccccc2)cc1 | ? | 21µM* | ? | i | nt
Cn1c(=O)c2c(nc(NCc3ccco3)n2CC(O)COc2ccccc2)n(C)c1=O (stereo not drawn) | 1% | ? | -4% | 2.6µM* | -22
O=C(c1ccc(Cl)cc1)N1CCc2c([nH]c3ccccc23)C1C(F)(F)F (stereo not drawn) | -8% | i | -3% | i | 5
Cc1cc2nc(C)n(CCCNC(=O)Nc3cccc4ccccc34)c2cc1C | -4% | ? | -19% | 16µM* | ?
COCCn1c(CN2CCN(C(=O)c3ccco3)CC2)nc2c1c(=O)n(C)c(=O)n2C | -2% | i | 0% | i | -2
OCCC1CCCCN1CC(O)COCc1ccc(Cl)cc1 (stereo not drawn) | -2% | i | 10% | i | -22
CCOC(=O)C(C)N1C(=O)S/C(=C\c2ccc(-c3ccccc3C(=O)O)o2)C1=O (stereo not drawn) | 2% | i | 3% | i | 3
Cc1csc(SCC(=O)NCc2ccccc2)n1 | 7% | i | 9% | i | 13
CN(C)CCCN(C(=O)C1COc2ccccc2O1)c1nc2cc3c(cc2s1)OCO3 (stereo not drawn) | -22% | i | -1% | i | -22
Nc1c(C(=O)c2ccc(Cl)cc2)sc2nsc(SCCN3CCOCC3)c12 | 15% | i | 19% | i | 11
